8 compounds from PubChem BioAssay (EPA / NIEHS) can be followed below.

By AC50 is commonly meant the concentration at which the activity in the assay is half-maximal.

Common to all, as to conditions: mRNA level, 48 h; actives raise or lower the signal
Read-out in one test: CYP2E1 (gene 1571)
In words: LTEA_HepaRG_CYP2E1: Life Technologies and Expression Analysis (LTEA) Assay for CYP2E1 using HepaRG (AID 2283485). In a few lines: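 CYP2E1 transcript was measured by TaqMan qRT-PCR in human HepaRG cultures after 48 h chemical exposure (top 100 uM, half-log steps, 0.5% DMSO vehicle). Housekeeping-gene normalization; gain or loss fitted relative to DMSO baseline.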

Read-out in test [1]: Early growth response protein 1 (EGR1) transcription factor, EGR1 (gene 1958)
Kind of test: LTEA_HepaRG_EGR1: Life Technologies and Expression Analysis (LTEA) Assay for Early growth response protein 1 (EGR1) transcription factor using HepaRG (AID 2283490). A digest of the protocol:
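HepaRG, 48 h exposure, 8-pt half-log series from 100 uM, 0.5% DMSO vehicle; EGR1 transcript by TaqMan qRT-PCR (Fluidigm array), housekeeping-normalized; bidirectional fit relative to DMSO baseline.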

Read-out in test [2]: Ezrin (EZR), EZR (gene 7430)
In words: LTEA_HepaRG_EZR: Life Technologies and Expression Analysis (LTEA) Assay for Ezrin (EZR) using HepaRG (AID 2283491). In a few lines: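 Read-out is EZR transcript level by qRT-PCR, normalized to three housekeeping genes and fitted bidirectionally against the DMSO control. Human HepaRG cells received test chemicals for 48 h at eight half-log concentrations up to 100 uM in 0.5% DMSO.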

Read-out in test [3]: Cytochrome P450 3A7 (Homo sapiens) (UniProt P24462)
In words: LTEA_HepaRG_CYP3A7: Life Technologies and Expression Analysis (LTEA) Assay for CYP3A7 using HepaRG (AID 2283492). In a few lines: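 qRT-PCR of CYP3A7 in HepaRG lysates after 48 h treatment; concentration-response (8 points, max 100 uM) analysed bidirectionally relative to 0.5% DMSO controls.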

Read-out in another test: CYP3A5 (gene 1577)
Kind of test: LTEA_HepaRG_CYP3A5: Life Technologies and Expression Analysis (LTEA) Assay for CYP3A5 using HepaRG (AID 2283493). In a few lines:
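qRT-PCR read-out: CYP3A5 transcript in HepaRG lysates, housekeeping-normalized (ACTB/GAPDH/POLR2A), fitted bidirectionally against 0.5% DMSO baseline. Exposure 48 h, eight half-log concentrations up to 100 uM, duplicates.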

Read-out in test [4]: Fatty Acid-Binding Protein 1 (FABP1), FABP1 (gene 2168)
In words: LTEA_HepaRG_FABP1: Life Technologies and Expression Analysis (LTEA) Assay for Fatty Acid-Binding Protein 1 (FABP1) using HepaRG (AID 2283494). In a few lines: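 qRT-PCR readout of FABP1 transcript (normalized to three housekeeping genes) after 48 h chemical exposure of HepaRG cells; eight concentrations, half-log steps, max 100 uM, 0.5% DMSO vehicle; gain or loss fitted relative to DMSO baseline.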

Read-out in test [5]: Cytochrome P450 4A22 (Homo sapiens) (UniProt Q5TCH4)
In words: LTEA_HepaRG_CYP4A22: Life Technologies and Expression Analysis (LTEA) Assay for Cytochrome P450 4A22 (CYP4A22) using HepaRG (AID 2283495). A digest of the protocol: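 Concentration-response (8 points, max 100 uM, 0.5% DMSO) in human HepaRG liver cells after 48 h exposure. CYP4A22 mRNA by TaqMan qRT-PCR with housekeeping-gene normalization.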

Read-out in test [6]: Cytochrome P450 7A1 (Homo sapiens) (UniProt P22680)
In words: LTEA_HepaRG_CYP7A1: Life Technologies and Expression Analysis (LTEA) Assay for Cytochrome P450 7A1 (CYP7A1) using HepaRG (AID 2283496). In a few lines: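 Using 0.5% DMSO as vehicle and baseline, chemicals were tested in duplicate over an 8-point range from 100 uM on HepaRG cells for 48 h; qRT-PCR signals were normalised to ACTB, GAPDH and POLR2A.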

Read-out in test [7]: Glutathione S-Transferase (GSTA2), GSTA2 (gene 2939)
In words: LTEA_HepaRG_GSTA2: Life Technologies and Expression Analysis (LTEA) Assay for Glutathione S-Transferase (GSTA2) using HepaRG (AID 2283497). A digest of the protocol: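 qRT-PCR readout of GSTA2 transcript, normalized to three housekeeping genes, fitted bidirectionally against 0.5% DMSO baseline. Differentiated HepaRG cells received compound for 48 h at 8 concentrations (top 100 uM, half-log steps).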

Read-out in test [8]: Glutamate-cysteine ligase catalytic (GCLC), GCLC (gene 2729)
In words: LTEA_HepaRG_GCLC: Life Technologies and Expression Analysis (LTEA) Assay for Glutamate-cysteine ligase catalytic (GCLC) using HepaRG (AID 2283498). A digest of the protocol: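 HepaRG, 48 h exposure, 8-pt half-log series from 100 uM, 0.5% DMSO vehicle; TaqMan qRT-PCR for GCLC mRNA, housekeeping-normalized; bidirectional curve fit vs DMSO baseline.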

Read-out in test [9]: growth arrest and DNA damage 45 (GADD45G), GADD45G (gene 10912)
In words: LTEA_HepaRG_GADD45G: Life Technologies and Expression Analysis (LTEA) Assay for growth arrest and DNA damage 45 (GADD45G) using HepaRG (AID 2283499). A digest of the protocol:
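Concentration-response in HepaRG: 48 h dosing, 0.5% DMSO, highest level 100 uM. GADD45G expression by qRT-PCR, normalised to endogenous controls; bidirectional fit to DMSO.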

Read-out in test [10]: Glutamate-cysteine ligase regulatory (GCLM), GCLM (gene 2730)
Kind of test: LTEA_HepaRG_GCLM: Life Technologies and Expression Analysis (LTEA) Assay for Glutamate-cysteine ligase regulatory (GCLM) using HepaRG (AID 2283500). In a few lines:
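HepaRG, 48 h dosing, 100 uM top, half-log x8, 0.5% DMSO vehicle. Readout: GCLM mRNA by TaqMan qRT-PCR, housekeeping-normalized (ACTB/GAPDH/POLR2A). Curves fit bidirectionally vs DMSO baseline.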

Read-out in test [11]: Heat shock 70 kDa protein 1 (HSPA1A), gene 3303
Kind of test: LTEA_HepaRG_HSPA1A: Life Technologies and Expression Analysis (LTEA) Assay for Heat shock 70 kDa protein 1 (HSPA1A) using HepaRG (AID 2283502). A digest of the protocol:
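HepaRG, 48 h exposure, 8-pt half-log CRC from 100 uM in 0.5% DMSO, duplicates. Readout: TaqMan qRT-PCR of HSPA1A mRNA, housekeeping-normalized (ACTB/GAPDH/POLR2A). Bidirectional fit vs 0.5% DMSO baseline.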

Read-out in test [12]: Hypoxia-inducible factor 1-alpha (Homo sapiens) (UniProt Q16665)
In words: LTEA_HepaRG_HIF1A: Life Technologies and Expression Analysis (LTEA) Assay for Hypoxia-inducible factor 1 (HIF1A) Trancription factor using HepaRG (AID 2283503). A digest of the protocol: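 Gain- or loss-of-signal HIF1A mRNA changes are fitted against a DMSO baseline. HepaRG cultures receive eight concentrations, highest 100 uM, for 48 h in serum-free induction medium with 0.5% DMSO.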

Read-out in test [13]: 3-Hydroxy-3-Methylglutaryl-CoA Synthase 2 (HMGCS2), HMGCS2 (gene 3158)
Kind of test: LTEA_HepaRG_HMGCS2: Life Technologies and Expression Analysis (LTEA) Assay for 3-Hydroxy-3-Methylglutaryl-CoA Synthase 2 (HMGCS2) using HepaRG (AID 2283504). A digest of the protocol:
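This steatosis marker was read as HMGCS2 mRNA change in HepaRG cells treated 48 h with up to 100 uM chemical. Normalisation used housekeeping genes; activity in either direction was fitted relative to 0.5% DMSO vehicle.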

Read-out in test [14]: Pro-epidermal growth factor (Homo sapiens) (UniProt P01133)
In words: LTEA_HepaRG_EGF: Life Technologies and Expression Analysis (LTEA) Assay for Epidermal growth factor (EGF) using HepaRG (AID 2283489). In a few lines: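 Concentration-response mRNA assay: HepaRG cells dosed 48 h (max 100 uM, 0.5% DMSO), EGF measured by qRT-PCR and normalized to ACTB/GAPDH/POLR2A.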

Read-out in test [15]: Glutathione S-transferase M3 (GSTM3), GSTM3 (gene 2947)
Kind of test: LTEA_HepaRG_GSTM3: Life Technologies and Expression Analysis (LTEA) Assay for Glutathione S-transferase M3 (GSTM3) using HepaRG (AID 2283501). A digest of the protocol:
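Expression of GSTM3 is determined by qRT-PCR in human liver HepaRG cells treated 48 h with an 8-point half-log range from 100 uM in 0.5% DMSO.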

Read-out in test [16]: DNA damage-inducible transcript 3 (DDIT3), DDIT3 (gene 1649)
In words: LTEA_HepaRG_DDIT3: Life Technologies and Expression Analysis (LTEA) Assay for DNA damage-inducible transcript 3 (DDIT3) using HepaRG (AID 2283488). A digest of the protocol: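 qRT-PCR readout (Fluidigm TaqMan), housekeeping-normalized to ACTB, GAPDH, POLR2A. HepaRG cells, 48 h exposure, 8-point half-log series from 100 uM in 0.5% DMSO, duplicates. Gain or loss of signal fitted against DMSO baseline.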

Activity calls are given as the source filed them. Rule for the calls: active = hit-call score of the fitted dose curve at least 0.9, where 1 is the maximum; inactive = score below 0.9.

Chain of Cytochrome P450 3A7 (Homo sapiens) (P24462 whole entry, looked up): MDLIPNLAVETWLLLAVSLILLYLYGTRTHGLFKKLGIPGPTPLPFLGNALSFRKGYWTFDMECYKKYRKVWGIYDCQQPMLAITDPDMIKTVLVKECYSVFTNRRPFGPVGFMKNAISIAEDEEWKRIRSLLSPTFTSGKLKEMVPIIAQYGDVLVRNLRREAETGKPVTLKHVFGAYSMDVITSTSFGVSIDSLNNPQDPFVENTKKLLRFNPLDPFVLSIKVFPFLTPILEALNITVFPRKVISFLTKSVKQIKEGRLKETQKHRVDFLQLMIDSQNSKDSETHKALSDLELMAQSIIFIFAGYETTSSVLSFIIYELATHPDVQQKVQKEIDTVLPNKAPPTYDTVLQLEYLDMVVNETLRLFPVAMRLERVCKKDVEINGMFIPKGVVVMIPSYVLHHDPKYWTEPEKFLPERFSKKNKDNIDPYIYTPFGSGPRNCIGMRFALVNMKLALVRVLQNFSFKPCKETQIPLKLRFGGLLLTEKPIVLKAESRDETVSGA
Chain of Hypoxia-inducible factor 1-alpha (Homo sapiens) (Q16665 whole entry, looked up): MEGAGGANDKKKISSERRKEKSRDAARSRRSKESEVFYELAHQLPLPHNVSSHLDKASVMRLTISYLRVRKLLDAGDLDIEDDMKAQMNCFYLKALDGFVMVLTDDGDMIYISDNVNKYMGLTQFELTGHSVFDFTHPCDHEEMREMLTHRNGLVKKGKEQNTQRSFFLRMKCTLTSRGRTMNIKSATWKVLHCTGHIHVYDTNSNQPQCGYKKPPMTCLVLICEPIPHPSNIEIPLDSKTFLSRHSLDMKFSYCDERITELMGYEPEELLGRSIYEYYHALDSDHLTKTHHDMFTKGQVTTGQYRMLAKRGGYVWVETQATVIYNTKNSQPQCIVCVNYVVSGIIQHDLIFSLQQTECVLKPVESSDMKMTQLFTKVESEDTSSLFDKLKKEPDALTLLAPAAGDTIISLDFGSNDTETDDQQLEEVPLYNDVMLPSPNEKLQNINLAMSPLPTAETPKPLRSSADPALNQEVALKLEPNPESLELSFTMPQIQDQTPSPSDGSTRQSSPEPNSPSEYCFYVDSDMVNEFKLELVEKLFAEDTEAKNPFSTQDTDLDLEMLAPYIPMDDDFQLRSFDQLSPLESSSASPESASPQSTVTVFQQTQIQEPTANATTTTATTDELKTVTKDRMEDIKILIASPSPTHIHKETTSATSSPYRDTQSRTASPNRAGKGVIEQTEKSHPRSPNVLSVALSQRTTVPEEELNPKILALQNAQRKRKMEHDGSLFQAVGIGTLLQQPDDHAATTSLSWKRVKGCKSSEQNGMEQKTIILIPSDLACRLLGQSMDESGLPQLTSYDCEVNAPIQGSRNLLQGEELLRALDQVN

In the case of `CCOC(=O)C(O)(c1ccc(Cl)cc1)c1ccc(Cl)cc1`, the AC50 with CYP2E1 (gene 1571) is 30.4 µM (active); in test [3], 50 µM (active); in test [5], 50 µM (active). In addition, the compound was called inactive (in [1]; in test [2]; with CYP3A5 (gene 1577); in [4]; in test [6]; in test [7]). Further, the compound was classed as inactive in test [8], in test [9], in test [10], in test [11], in test [12] and in test [13].
Turning to `CN(C)c1nc(=O)n(C2CCCCC2)c(=O)n1C`, the compound was classed as inactive (with CYP2E1 (gene 1571); in [14]; in test [2]; with CYP3A5 (gene 1577); in test [4]; in [6]). The result in test [7], in test [8], in [9], in test [10], in test [11] and in test [12] was inactive. In [13], the compound was called inactive. The AC50 in test [3] is 28.6 µM (active).
Regarding `CCCN(CCC)N=O`, the outcome (with CYP2E1 (gene 1571); in [2]; in test [3]; with CYP3A5 (gene 1577); in test [4]; in test [6]) was inactive. For the same compound, the compound was classed as inactive in [7], in test [8], in test [9], in test [10], in test [15] and in test [11]. In addition, the compound was classed as inactive in test [12] and in test [13].
For the compound `CC1=C2C[C@H]3[C@@H](CC=C4C[C@@H](O)CC[C@@]43C)[C@@H]2CC[C@]12O[C@@H]1C[C@H](C)CN[C@H]1[C@H]2C`, the outcome (in the test with CYP2E1 (gene 1571); in [16]; in test [1]; in test [2]; in test [3]; with CYP3A5 (gene 1577)) was inactive. The outcome in test [4], in test [5], in test [6], in test [7], in test [8] and in [9] was inactive. For the same compound, the result in test [10], in test [15], in test [11], in [12] and in [13] was inactive.
On to `Cc1cccc(C)c1N`, for which the outcome (with CYP2E1 (gene 1571); in [16]; in [14]; in test [3]; with CYP3A5 (gene 1577); in test [4]) was inactive. Besides, the compound was classed as inactive in [5], in test [6], in [7], in test [8], in [9] and in test [10]. The compound was classed as inactive in [11], in test [12] and in [13]. Also, the AC50 in [2] is 0.364 µM (active).
On to `O=C(O)C(F)(F)C(F)(F)C(F)(F)C(F)(F)C(F)(F)C(F)(F)C(F)(F)C(F)(F)C(F)(F)F`, for which the AC50 is 25.4 µM (active) in the test with CYP2E1 (gene 1571); 17 µM (active) in [16]; 11.5 µM (active) in test [2]; 80.3 µM (active) in test [3]; 94.1 µM (active) in the test with CYP3A5 (gene 1577); 33.7 µM (active) in test [4]. Also, the half-maximal activity concentration (AC50) was 79.7 µM (active) in [5]; 27.6 µM (active) in [6]; 35.5 µM (active) in test [7]; 85.4 µM (active) in [8]; 19.4 µM (active) in [9]; 34 µM (active) in test [13]. In addition, the outcome in test [10], in [11] and in [12] was inactive.
Regarding `C[C@]12CCC(=O)C=C1CC[C@@H]1[C@@H]2CC[C@@]2(C)[C@H]1CC[C@]2(C)O`, the concentration at half-maximal activity (AC50) with CYP2E1 (gene 1571) is 79.5 µM (active); in test [6] it was 1.9 µM (active); in [13], 69 µM (active). Moreover, the call (in [1]; in test [2]; in test [3]; with CYP3A5 (gene 1577); in test [4]; in test [7]) was inactive. In addition, the result in test [8], in test [9], in test [10], in [11] and in [12] was inactive.
Turning to `Cc1cc(O)ccc1Cl`, the outcome (in the test with CYP2E1 (gene 1571); in [2]; in test [3]; in the test with CYP3A5 (gene 1577); in test [4]; in test [6]) was inactive. For the same compound, the result in [7], in [8], in [9], in test [10], in test [11] and in test [12] was inactive. Also, the compound was classed as inactive in test [13].
